Experimental findings from publication PMC12136788 are described below.

Where a chain is given by its changes, count along the chain named. Whole data set: some 24,000 sequences, median “enrichment r” near 0.99, cut for the highest 2% near 3.7. Many of the other results were omitted from the sample, so the highest values are more common in it than they were.

Sequences and labels used below:
T1: UNK ZnF1-3 (human, UniProt Q9C0B0 31-174)
T1 sequence: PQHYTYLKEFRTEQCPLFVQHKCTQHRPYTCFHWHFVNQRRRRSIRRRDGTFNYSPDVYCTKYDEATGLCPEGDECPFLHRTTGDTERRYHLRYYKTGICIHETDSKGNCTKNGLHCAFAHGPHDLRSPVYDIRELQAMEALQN

B1: chr10:114798999:114799000:-_ENSMUSG00000069520_ENSMUST00000092170|mus_mus|motif|central (ssRNA)
RNA: GGGAGUUCUACAGUCCGACGAUCUCAUCUUUAUAUACCUUUUGCACGUAGUGUCGUCACUAUCUGUCAUGGAAAAUAGAGCGGCGAGCACAUCUUCCACCAACCGAACGACAAAAUAGAAUCGUAAAUCCAAAACGUCUAGUCCAACAGAGGAUUGAGCAUCA
B2: chr1:225977196:225977197:+_ENSG00000143742_ENST00000304786|hu_mus|FALSE|FALSE (ssRNA)
RNA: GGGAGUUCUACAGUCCGACGAUCAUUCCGUUUCCAAAAAUAAAGGUUUUCUAACUGGAAACCCCGACAUUCCUACUCUCUAAAGCAAACUUUAGGACGCAGGCUGGUCUCUCGGCUUUGACAGCUCCAUUACGUAAGUAUAUCCAACAGAGGAUUGAGCAUCA
B3: 29117783_29124966_335_CDS_ENSG00000163811_ENST00000407426|human|control|control (ssRNA)
RNA: GGGAGUUCUACAGUCCGACGAUCUUUUACUGUGCUGUAUAAUAAAAUGCUACCAACUGCUGUGCCAAGAGCCAAUAAGUCAGUCUGGUUACUCAUUCCUACAGCUUCUGAUUUCCUUUUUUUCCUCUGGGGACUUUCCUUGGCCAACAGAGGAUUGAGCAUCA
B4: chr7:141450121:141450122:+_ENSG00000106028_ENST00000265304|hu_mus|hu_hu_hu_mus_True|18_38 (ssRNA)
RNA: GGGAGUUCUACAGUCCGACGAUCUCAUCCGUUCUAUGCCUUUUCUUUUGUCUGGUCACUCAGAAAUAUAAUGUUAUCAGCUAUGAUUGUUGUUGCUUGUCGCCUCACAUUGUUUUUAUCCAUGUAUUCGCCAUAGUCCACUUUCAACAGAGGAUUGAGCAUCA
B5: chr4:115894766:115894767:+_ENSMUSG00000028698_ENSMUST00000030464|mus_hu|mus_mus_mus_hu_True|18_98 (ssRNA)
RNA: GGGAGUUCUACAGUCCGACGAUCUUCCACACGGAAAGUACUUGGGGGUUUUCCAACGGCCAGUACCAGUCCGGCCAAACUACCCGAACAGGGUCCUCCCCCUCUCUCCUACAGAACUAAAGCACCCGCCCCCGAACUUUCAAGCAACAGAGGAUUGAGCAUCA
B6: chr7:140404665:140404666:+_ENSG00000090266_ENST00000247866|hu_hu|hu_hu_hu_mus_False|1_108 (ssRNA)
RNA: GGGAGUUCUACAGUCCGACGAUCUGCGUACAGAGUGCCAGAGAGUUUACAGUGUCAGUCCUCGUCAUCAGGAGGGAUUCCCAGUUCUUCAUCUGUCCACUGUGAAGGAUCUGGAUAUGAAAAGUGACCCAGCACAGCUUCUGACAACAGAGGAUUGAGCAUCA
B7: chr1:39494447:39494448:+_ENSG00000168653_ENST00000372967|hu_mus|hu_hu_hu_mus_False|78_108 (ssRNA)
RNA: GGGAGUUCUACAGUCCGACGAUCGCAUCGACCAGCCUUCUUAUAGGGCUGUUCUGCACUCUGGAUUAUAAAGUGCCGGUCCAGGCUGAUGCCCAGCUUUUUCUGUAUGUCAAGGAAAGGCAUGGCUCUGCAGUGCCCUUGUCACAACAGAGGAUUGAGCAUCA
B8: 114145877_114145997_1367_3pUTR_ENSMUSG00000033545_ENSMUST00000095176|mouse|control|control (ssRNA)
RNA: GGGAGUUCUACAGUCCGACGAUCUUUGCAGUGGACAAUGUCUGUUCCACAGGCCACUACUUAGUGAUUCUUCCCUUUCAGAACCGAGUCUCUGAGAGGUGAGGGAGGUGAGGCUGCUGUAGAGCCUGGCUGGGGGCGCCUCUGCAACAGAGGAUUGAGCAUCA
B9: chr7:130337358:130337359:+_ENSMUSG00000052707_ENSMUST00000094053|mus_mus|FALSE|FALSE (ssRNA)
RNA: GGGAGUUCUACAGUCCGACGAUCACAAGAUUUUUUGACCGGGGAACUGGUUUCCUGAGAACCAUGCUCUUUGAUUUAGGACAGGAAUAGAAAACAGAAGAACAUGGCCAACUGCUGCUCUUUUCCCAGAGAUAGAAGCGUCUUCAACAGAGGAUUGAGCAUCA
B10: chr2:165877891:165877892:+_ENSMUSG00000027678_ENSMUST00000088095|mus_mus|motif|central (ssRNA)
RNA: GGGAGUUCUACAGUCCGACGAUCGAACCUCUGGAUACAUCUUCGGAUUAUGUCUUCAAAGCCAGGCCUCAUGGAAGAUCGGAGUGAGUUUGUAUCUAUAUUGACAACCUUUCCGGAAAGGUCAUGUCUGGUAAUAAAGCUCUCCAACAGAGGAUUGAGCAUCA
B11: chr19:7500544:7500545:-_ENSMUSG00000024758_ENSMUST00000025667|mus_mus|FALSE|FALSE (ssRNA)
RNA: GGGAGUUCUACAGUCCGACGAUCACAGACACGUACACAAUUUCAUUAGUAAUUUUUUCAUCUCUACGAGUCUUUGUUUAAAAAAACAAAACCGAAAAAACCCUCUCAUGUAACACAGAAACCUUUCCAAUUAUUUUAACACAGCAACAGAGGAUUGAGCAUCA
B12: chr13:100193591:100193592:-_ENSMUSG00000052727_ENSMUST00000064762|mus_mus|motif|central (ssRNA)
RNA: GGGAGUUCUACAGUCCGACGAUCUUAAACCCUCAGAGUAAAAGAGCAGUGCGAAACAUACGCUUUACAGACGAAAAUAAACGGAAAUGUAAAUUUUGAAAUAAAUAACUAACAUAGAAAAUAAAAUGAGGUCAUUGUUCACUACAACAGAGGAUUGAGCAUCA
B13: chr3:32586495:32586496:-_ENSG00000144635_ENST00000273130|hu_hu|FALSE|FALSE (ssRNA)
RNA: GGGAGUUCUACAGUCCGACGAUCUUUCUGUAAAGAAUCCAAAGCAGUCCAAGGCUUUGACAUGUCAACAACCAGCAUAACUAGAGUAUCCUUCAGAGAUACGGCAUCCAGUGAAAAUUUAAGGAGGCCUUUGUGAUAUAGGUCCAACAGAGGAUUGAGCAUCA
B14: chr13:100193591:100193592:-_ENSMUSG00000052727_ENSMUST00000064762|mus_mus|FALSE|FALSE (ssRNA)
RNA: B12 RNA with G82U, G83A
B15: 44559432_44560298_1111_3pUTR_ENSMUSG00000032096_ENSMUST00000034607|mouse|control|control (ssRNA)
RNA: GGGAGUUCUACAGUCCGACGAUCACAUUUGGAUGCGUCUGUAGCUGCACCCCUUUCUUAUCUUCAUUUUCUACAUGAAGACGAAUCCGGCCAAAUUUGUCAUCUGAGAUCCUAAGCAUGAUCAUGCCAUGCAACUCCAUAUUCCAACAGAGGAUUGAGCAUCA
B16: chr15:55677894:55677895:-_ENSG00000260916_ENST00000569205|hu_mus|motif|central (ssRNA)
RNA: GGGAGUUCUACAGUCCGACGAUCGGAACAUUCUAGAGUCAGUCCACAGUUGUCACUGGCUGUGGCAGAAUUCACGAUCUCGGUAUCAGAACCCUCAUGAUUGAUGACAGUCCAGCCACAAGAUGAGUCGCUGUCGCUGGAACUCAACAGAGGAUUGAGCAUCA
B17: chr5:133537698:133537699:-_ENSG00000113575_ENST00000481195|hu_mus|FALSE|FALSE (ssRNA)
RNA: GGGAGUUCUACAGUCCGACGAUCGCUCUCGUGAUUCCCUCGGAGUAUGGUGAUGCGCUCUCGGUAACGAACCUUAAGAGCUACAAGCAGUGUAACUGUUUCAACAGAGUAAUAUCCUCUGUCCACAUAGUCUCCCAUAAACAGCAACAGAGGAUUGAGCAUCA
B18: chr7:129114946:129114947:-_ENSMUSG00000034951_ENSMUST00000057576|mus_hu|motif|central (ssRNA)
RNA: GGGAGUUCUACAGUCCGACGAUCAUCAACAAGCAUCAUUAAGCUGUUCUGCAUACCUGUUAGCUUGGCAGAAAUCACAGCGGUGUCCUGAGUCUUAAAUGUCUCCUCAAUAUCGGCGCUCAACGUGCUCCACUUAUCUGCUUCCAACAGAGGAUUGAGCAUCA
B19: chr2:179515052:179515053:+_ENSMUSG00000000305_ENSMUST00000000314|mus_hu|mus_mus_mus_hu_False|28_108 (ssRNA)
RNA: GGGAGUUCUACAGUCCGACGAUCGCUUUCCCGCGCAGUCACCGUGAACGCCACCUGCUCGGAGGGGACCUGCAGCUCCCGGGUGGCGAAGACUGUCCCAUCUGCCCCGACUUUGAAGUCCAUGCUGUUGGUCUCAUAUUGUGUCAACAGAGGAUUGAGCAUCA
B20: chr22:38881817:38881818:-_ENSG00000100201_ENST00000396821|hu_mus|FALSE|FALSE (ssRNA)
RNA: GGGAGUUCUACAGUCCGACGAUCUAAUUAUAGACUGGAUCUUUUGGGUGGGCAGAAGAAACCUGGCAGUGAAAUUUUAACUAUCUGCAUUAAAAAAAGAUAAACCGUAAUGGUUGAGAAAAGAAAAAAUAAAAAUGAAAAGGUCAACAGAGGAUUGAGCAUCA
B21: 110384571_110384691_763_CDS_ENSG00000138802_ENST00000265175|human|control|control (ssRNA)
RNA: GGGAGUUCUACAGUCCGACGAUCUCCUGAAAGACUUUGCUGCUGGUGGUGCUGUUGUGAUGGUAGAGGUGGAAGUGGCGAUGGAUGGCUGAUAGCUGUAUUUUGACCAGAGAAUGAAUUAUCUUUAACUGGCCUAACAGUCGGCAACAGAGGAUUGAGCAUCA
B22: chr22:38881817:38881818:-_ENSG00000100201_ENST00000396821|hu_mus|motif|central (ssRNA)
RNA: B20 RNA with U81G, A82G
B23: chr1:109605286:109605287:-_ENSG00000197780_ENST00000461096|hu_mus|hu_hu_hu_mus_True|58_108 (ssRNA)
RNA: GGGAGUUCUACAGUCCGACGAUCAAGAACAAUAACAACAUUCAGUAACCUCUUUAAAUGCAAUUAUCCUUAUUAUAAACUAAGGGCAAUAAUAAUUUAAUACCGUAAGUGAACUACACACAAAGCCUGAACCGCGAAAAUGGUCAACAGAGGAUUGAGCAUCA

This assay addresses T1, UNK ZnF1-3. The assay is described as follows: nsRBNS (natural sequence RNA bind-n-seq); RBNS binding buffer (assumed for nsRBNS): 25 mM Tris pH 7.5, 150 mM KCl, 3 mM MgCl2, 0.01% Triton X-100, 500 ug/ml BSA, 20 U/ml SUPERase-In, 4 C; UNK is unkempt and MSI1 is Musashi-1; names of the RNAs are library labels; protein concentration not given here; high values mean tight binding.
Take B1: the binding signal was determined as 0.824 enrichment R.

With B2, the binding signal came to 0.892 enrichment R.

For the molecule B3, the binding signal was found to be 0.828 enrichment R.

For B4, the binding signal stood at 0.364 enrichment R.

The molecule B5 returned a binding signal of 1.44 enrichment R.

B6 came in with a binding signal of 1.16 enrichment R.

The molecule B7 came in with a binding signal of 1 enrichment R.

Take B8: the binding signal stood at 0.695 enrichment R.

With B9, the binding signal was found to be 0.987 enrichment R.

B10 came in with a binding signal of 0.788 enrichment R.

As to B11, the binding signal was 1.21 enrichment R.

The molecule B12 yielded a binding signal of 4.73 enrichment R.

For the molecule B13, the binding signal was determined as 1.74 enrichment R.

Take B14: the binding signal turned out to be 5.86 enrichment R.

Consider B15, for which the binding signal stood at 0.578 enrichment R.

As for B16, the binding signal stood at 0.495 enrichment R.

Consider B17, for which the binding signal worked out at 0.691 enrichment R.

B18 yielded a binding signal of 0.781 enrichment R.

For B19, the binding signal was 0.727 enrichment R.

In turn, B20 showed a binding signal of 6.63 enrichment R.

B21 returned a binding signal of 1.16 enrichment R.

The molecule B22 displayed a binding signal of 8.6 enrichment R.

In turn, B23 yielded a binding signal of 1.22 enrichment R.
